Results on eleven molecules are retold here after PubChem BioAssay.

A short description of test [1]: HepG2 liver cancer cell viability effects, profiling panel, resazurin fluorescence, 24 h, PK04 Diversity Set (AID 1172). Further: test concentration not given here. As to conditions: higher = more signal. In general terms: Alamar Blue is a resazurin reagent that responds to reducing activity.
The nature of test [2]: basal S. cerevisiae growth modulation, no modifier, primary screen, OD600, strain BY4716, 24 h, basal condition (AID 1173). Particulars: OD600, 24 h, higher = more signal, called active from +8 up or from −8 down.
Test [3] can be described thus: MM1S myeloma cell viability, profiling panel, resazurin fluorescence, basal, 24 h, PK04 Diversity Set (AID 1174).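 Further: MM1S multiple myeloma cell line; test concentration not given here.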 As to conditions: higher = more signal, called active from +8 up or from −8 down.
Test [4] addresses Dihydroorotate dehydrogenase (quinone), mitochondrial (Plasmodium falciparum (isolate 3D7)) (UniProt Q08210). Put plainly: PfDHODH enzyme inhibitors, primary screen, biochemical, C-terminal His tag, absorbance 600 nm (AID 1175).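 Further: recombinant parasite enzyme with a five histidine tag at its C terminus; test concentration not given here.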 As to conditions: DCIP absorbance 600 nm, higher = more signal, called active from +8 up or from −8 down.
The nature of test [5]: P. aeruginosa biofilm formation inhibitors, primary screen, strain PAO1, LB-PBS medium, absorbance 600 nm (AID 1176). Further: test concentration not given here. As to conditions: P. aeruginosa PAO1 growth/biofilm, A600, 12 h; higher = more signal.
The nature of test [6]: S. cerevisiae RM11-1a growth modifiers, primary screen, strain RM11-1a, OD600, basal, 24 h (AID 1177).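 Further: cultures grown under basal conditions with no added stressor; test concentration not given here.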 As to conditions: OD600, 24 h, higher = more signal, called active from +8 up or from −8 down.
Test [7] can be described thus: E. coli acrAB mutant growth effects, primary screen, E. coli filamentation inducers, strain DRC39, OD650, 24 h (AID 1178).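 Further: growth measured as culture turbidity by optical density at 650 nm; test concentration not given here.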 Particulars: higher = more signal, called active from +8 up or from −8 down.
The nature of test [8]: E. coli acrAB mutant growth effects, primary screen, E. coli filamentation inducers, strain DRC39, OD650, 48 h (AID 1179).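 Further: screen aims at cell division blockers that make cells filament.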 Particulars: E. coli DRC39 delta-acrAB growth, higher = more signal, called active from +8 up or from −8 down.
The nature of test [9]: RPMI8226 myeloma cell viability, profiling panel, resazurin fluorescence, basal, 24 h, PK04 Diversity Set (AID 1180).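 Further: RPMI8826 multiple myeloma cell line at 5000 cells per well; test concentration not given here.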 Particulars: higher = more signal.
In test [10] the target is E3 ubiquitin-protein ligase XIAP (Homo sapiens) (UniProt P98170). As to the kind of experiment: XIAP binders, primary screen, biophysical, small-molecule microarray, fluorescence 635 nm (AID 1181).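 Further: score merges 667 nm emission and signal to noise over triplicate slides.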 As to conditions: small-molecule microarray binding, higher = more signal.
Sequence of E3 ubiquitin-protein ligase XIAP (Homo sapiens) (P98170 whole entry, looked up): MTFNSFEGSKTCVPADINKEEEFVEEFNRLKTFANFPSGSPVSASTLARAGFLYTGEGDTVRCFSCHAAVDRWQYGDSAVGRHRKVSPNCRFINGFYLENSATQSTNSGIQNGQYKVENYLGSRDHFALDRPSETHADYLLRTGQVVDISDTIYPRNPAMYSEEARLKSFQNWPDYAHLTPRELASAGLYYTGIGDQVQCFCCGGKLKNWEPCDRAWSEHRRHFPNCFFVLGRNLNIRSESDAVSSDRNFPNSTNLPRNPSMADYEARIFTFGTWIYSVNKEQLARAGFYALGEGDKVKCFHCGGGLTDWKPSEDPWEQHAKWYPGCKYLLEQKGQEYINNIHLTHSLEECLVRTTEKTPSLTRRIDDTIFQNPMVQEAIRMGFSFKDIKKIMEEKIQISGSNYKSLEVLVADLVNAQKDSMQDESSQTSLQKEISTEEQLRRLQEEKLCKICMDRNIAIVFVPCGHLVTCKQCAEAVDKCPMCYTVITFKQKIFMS

Each structure is given as a SMILES string. Calls of active or inactive are those of the source. Unless noted, how the calls were made is not given here.

Sequence of Dihydroorotate dehydrogenase (quinone), mitochondrial (Plasmodium falciparum (isolate 3D7)) (Q08210 whole entry, looked up): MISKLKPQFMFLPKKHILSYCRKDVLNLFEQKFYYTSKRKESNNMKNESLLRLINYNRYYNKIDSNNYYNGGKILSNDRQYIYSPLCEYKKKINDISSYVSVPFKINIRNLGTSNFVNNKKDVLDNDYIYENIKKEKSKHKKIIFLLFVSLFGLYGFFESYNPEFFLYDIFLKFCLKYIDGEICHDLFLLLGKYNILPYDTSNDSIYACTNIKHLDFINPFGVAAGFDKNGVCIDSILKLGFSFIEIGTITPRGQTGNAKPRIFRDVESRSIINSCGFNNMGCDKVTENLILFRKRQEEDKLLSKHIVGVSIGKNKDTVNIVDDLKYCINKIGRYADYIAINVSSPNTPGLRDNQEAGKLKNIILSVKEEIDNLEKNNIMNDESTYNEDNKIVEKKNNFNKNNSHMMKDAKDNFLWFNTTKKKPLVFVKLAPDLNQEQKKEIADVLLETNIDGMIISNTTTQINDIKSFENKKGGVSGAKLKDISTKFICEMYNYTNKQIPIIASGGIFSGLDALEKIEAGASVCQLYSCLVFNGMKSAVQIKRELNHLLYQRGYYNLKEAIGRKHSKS

Consider `O=C1O[C@H](c2ccccc2)[C@H](c2ccccc2)N2[C@H]1[C@@H](C(=O)N1CCCCCCC1)[C@]1(C(=O)Nc3ccc(C#CC4=CCCCC4)cc31)[C@H]2c1ccc(O)cc1`, for which the z-score in test [1] was 0.693; in [2], -0.63 (inactive); in [3] it was -0.693 (inactive); in test [5], 0.485 (inactive); in [6], -0.668 (inactive); in [7], -0.182 (inactive). Also, the values for the z-score in test [8] and in test [9] were -1.53 (inactive) and -0.0437, respectively. Moreover, the composite z-score was -0.744 (inactive) in [4] and 3.33 in test [10].
In the case of `COC(=O)[C@@]1(Cc2ccc(F)cc2)[C@H]2c3cc(C(=O)N(C)C)n(CCCNc4ccc(C(F)(F)F)cc4Cl)c3C[C@H]2CN1C(=O)c1ccccc1`, the z-score was -0.591 in [1]; 1.28 (inactive) in test [2]; -1.98 (inactive) in test [3]; 0.439 (inactive) in [5]; 0.482 (inactive) in test [6]; -0.0949 (inactive) in [7]. The z-score in test [8] was 0.29 (inactive); in [9], -3.88. Also, the composite z-score in test [4] is -0.0269 (inactive); in test [10], 0.143.
`CC(C)N1C(=O)c2ccccc2[C@](C)(C(=O)NC2CC2)[C@@H]1c1ccc(CO)cc1`: the z-score in [1] was 0.989; in test [2] it was -0.708 (inactive); in test [3], 0.192 (inactive); in test [5] it was -0.342 (inactive); in test [6] it was 0.382 (inactive); in [7], 0.783 (inactive). For the same molecule, the z-score in test [8] was 1.5 (inactive); in [9], 0.798. Also, the composite z-score in test [4] was -0.231 (inactive); in test [10], -0.0536.
Consider `[N-]=[N+]=NCc1ccccc1C[C@]1(C(=O)NCCN2CCOCC2)N=C(c2ccc(OCCCO)cc2)O[C@H]1c1ccccc1CN=[N+]=[N-]`, for which the z-score is 0.0176 in test [1]; -2.56 (inactive) in test [2]; 0.836 (inactive) in test [3]; 0.428 (inactive) in test [5]; -1.95 (inactive) in test [6]; 1.93 (inactive) in test [7]. Besides, the z-score in [8] was 0.844 (inactive); in [9], 0.0688. The composite z-score is 1.31 (inactive) in test [4] and 0.0871 in test [10].
Turning to `O=C1O[C@@H](c2ccccc2)[C@@H](c2ccccc2)N2[C@@H](c3ccc(O)cc3)[C@]3(C(=O)Nc4ccccc43)[C@@H](C(=O)NC[C@H](O)c3ccccc3)[C@H]12`, the z-score in test [1] was 1.42; in test [2], -0.882 (inactive); in test [3] it was 0.616 (inactive); in [5], -0.489 (inactive); in test [6], 0.0813 (inactive); in test [7], 0.389 (inactive). Also, the z-score was -0.163 (inactive) in [8] and -0.273 in [9]. Further, the composite z-score in [4] was 0.609 (inactive); in [10] it was 0.272.
Take `O=[N+]([O-])c1ccc(C[n+]2ccc(CCCO)cc2)o1`: the z-score is -1.32 in test [1]; -7.77 (inactive) in test [2]; -1.27 (inactive) in test [3]; 0.0214 (inactive) in test [5]; 0.379 (inactive) in test [6]; -1.4 (inactive) in test [7]. Moreover, the z-score in [8] is -0.841 (inactive); in [9] it was -0.211. Moreover, the composite z-score in test [4] is 0.403 (inactive); in test [10], 0.905.
Consider `Cc1cccc(/C=C/C=O)c1`, for which the z-score in [1] was 0.033; in test [2], -2.91 (inactive); in test [3], -0.0488 (inactive); in [5], 0.13 (inactive); in test [6], -0.181 (inactive); in test [7], 0.578 (inactive). In addition, the figures for the z-score in [8] and in test [9] were 0.35 (inactive) and 0.387, respectively. In addition, the composite z-score in [4] was -1.16 (inactive); in test [10] it was -0.0559.
As to `COc1ccccc1CN1C(=O)c2ccccc2[C@](Cc2ccccc2I)(C(=O)NC2CC2)[C@@H]1c1ccc(CO)cc1`, the z-score in test [1] is -0.246; in test [2] it was 0.329 (inactive); in [3], -0.185 (inactive); in test [5], 0.0714 (inactive); in [6], 1.66 (inactive); in test [7], 0.127 (inactive). For the same molecule, the z-score in test [8] is 0.877 (inactive); in [9] it was -0.198. The composite z-score was 0.629 (inactive) in [4] and 0.591 in test [10].
With `O=C(NCc1ccccc1)[C@@H]1c2ccccc2C(=O)N(C2CCCCC2)[C@H]1c1ccc(CO)cc1`, the z-score in test [1] was -0.178; in [2] it was 0.0854 (inactive); in test [3], -0.765 (inactive); in test [5], 0.0993 (inactive); in test [6], 0.138 (inactive); in [7], 0.0692 (inactive). Further, the z-score in test [8] is 0.268 (inactive); in test [9], -1.7. Further, the composite z-score in test [4] was 0.0557 (inactive); in test [10], 0.117.
Turning to `C[C@]1(C(=O)NCC(F)(F)F)c2ccccc2C(=O)N(Cc2cc(F)cc(C(F)(F)F)c2)[C@H]1c1ccc(CO)cc1`, the z-score in test [1] is 0.378; in [2], -0.459 (inactive); in [3] it was -0.191 (inactive); in test [5], 1.32 (inactive); in [6] it was -0.401 (inactive); in test [7], -0.0567 (inactive). The z-score in test [8] was -0.376 (inactive); in test [9] it was 0.532. Moreover, the composite z-score in [4] is -0.191 (inactive); in test [10], -0.0884.
Turning to `CN1C(=O)C2C(C1=O)C1C=C(c3ccc(CO)cc3)C2C(C2CC2)N1Cc1sc2ccccc2c1Cl` (stereo not given), the z-score in test [1] is 0.0076; in test [2], -1.82 (inactive); in test [3] it was -5.41 (inactive); in [5], 0.255 (inactive); in test [6] it was 1.2 (inactive); in test [7], 0.225 (inactive). The z-score in test [8] was 0.0618 (inactive); in test [9] it was -3.3. The composite z-score in test [4] is -1.46 (inactive); in test [10], 0.262.
